Assay [1] is described as follows: liver-stage malaria parasite growth inhibition, primary screen, cell-based, HepG2, luciferase luminescence, HepG2 viability (AID 624349; in the data active = parasite load remaining mostly below about 12%, no sharp cut-off; inactive = mostly above about 10%;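 note: 100% = mean of DMSO negative control wells on the same plate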). The conditions noted are these: P. berghei liver stage in HepG2, luciferase luminescence, concentration not given here; parasite load remaining: stronger effect = lower value; viability: measured here: HepG2 viability without parasites.
The target in assay [2] is 6-phosphogluconate dehydrogenase, decarboxylating (Homo sapiens) (UniProt P52209). As to the kind of experiment: 6PGD enzyme inhibitors, primary screen, biochemical, human, recombinant enzyme, NADPH absorbance (AID 1159550;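 active = at least 20% inhibition of 6-phosphogluconate dehydrogenase activity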). Conditions: recombinant 6PGD, NADPH absorbance 341 nm; at 10 µM; stronger effect = higher value.
The nature of assay [3]: sensitizers of A549 cells to miR-34 induction, primary screen, imaging, A549 dox-inducible miR-34, nuclei and caspase counts (AID 1347080). Conditions: A549 miR-34 inducible, Hoechst nuclei count, 48 h.
In assay [4] the target is Mitogen-activated protein kinase 7 (Homo sapiens) (UniProt Q13164). Briefly: ERK5 transactivation activators in reporter cells, primary screen, cell-based, HTS (AID 1508626;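 active = luciferase signal above three times the same-plate solvent-only control wells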;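 note: luciferase driven by Gal4-ERK5 fusion binding five Gal4 sites before minimal TATA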). The conditions noted are these: HeLa Gal4-ERK5 transactivation, 18 h, at 5 µM, stronger effect = higher value.
Assay [5] is described as follows: survival rescue of mitochondrial mutant cells in low glucose, primary screen, MELAS cybrids, Rieske KO mouse fibroblasts, CellTiter-Glo (AID 1508586;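 active = mean z-score across replicates of 1.96 or higher in either the MELAS or the Rieske mutant cell line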;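 note: z relative to plate mean and SD of compound and empty wells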). For orientation: ATP-based viability assays read luminescence as a measure of living cells.
Assay [6] has as its target NAD(+) hydrolase SARM1 (Homo sapiens) (UniProt Q6SZW1). As to the kind of experiment: SARM1 TIR NADase inhibitors, cell lysate, NAD-Glo luminescence (AID 1508614;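 active = compound whose remaining NAD level is above about 45 nM, limit read from the data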;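 note: higher remaining NAD means stronger inhibition of SARM1 NADase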). The conditions noted are these: SAM-TIR HEK293T lysate NADase, at 1 µM, stronger effect = higher value.
Assay [7] can be described thus: viability rescue of complex I mutant cybrids, primary screen, cell-based, galactose medium, ATP luminescence (AID 1645843;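 active = z-score of at least 1.8 in each of two replicates, scored against plate mean and spread of sample wells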;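 note: positive z means more ATP and so rescue of galactose-driven cybrid death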). The conditions noted are these: complex I mutant cybrid cells, 72 h, stronger effect = higher value.
Assay [8] in a line: polyglutamine-triggered caspase-3 activation inhibitors, cell-based (AID 1583). Conditions: polyglutamine-induced caspase-3 activation, cell assay; stronger effect = higher value;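 tested at 10 µM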.
The nature of assay [9]: suppressors of polyQ aggregation in yeast, 75Q-TubU reporter (AID 1593). The conditions noted are these: Yeast 75Q polyglutamine aggregation reporter.
The nature of assay [10]: rescue of polyQ-huntingtin neuronal dysfunction in worms, whole organism, C. elegans mechanosensory neurons, N-terminal huntingtin (AID 1599). Conditions: touch response, stronger effect = higher value.
A short description of assay [11]: inhibitors of mitochondrial cytochrome c release, biochemical, purified mitochondria (AID 1603).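 Note: mouse liver mitochondria challenged with calcium chloride; signal normalized to the plate average as 100%.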 Conditions: stronger effect = lower value.
Assay [12] is described as follows: inhibitors of polyQ protein aggregation (AID 1604). The conditions noted are these: polyglutamine-induced protein aggregation inhibition assay; stronger effect = higher value; tested at 2.5 µM.
Assay [13] can be described thus: enhancers of glutamate uptake in motor neurons, MN-1 cell line (AID 1612).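 Note: tested at 1 µM final; 0% = mean of DMSO vehicle wells on each plate; positive means more glutamate uptake than control and negative means less.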 Conditions: MN-1 motor neuron cells, stronger effect = higher value.
Assay [14] in a line: suppressors of polyglutamine aggregation in yeast, 75Q-TubH (AID 1616). The conditions noted are these: S. cerevisiae 75Q-TubH polyglutamine aggregation suppression; stronger effect = higher value.
[15] abbreviates: stronger effect = lower value, cell number ratio, induced over uninduced.
Setting [16] is: measured here: relative caspase fold change +Dox/-Dox.
Setting [17] is: measured here: total cells with miR-34 induction, stronger effect = lower value.
Where [18] appears, read: measured here: total cells without miR-34 induction.
The mark [19] stands for this setting: MELAS cybrid survival, CellTiter-Glo 48 h, stronger effect = higher value.
Where [20] appears, read: Rieske KO mouse fibroblast survival, CellTiter-Glo 72 h.

Structures are written as SMILES. Where “and” joins values, the source holds several entries; their conditions need not be identical. Identical values can stand only once. For part of these data: Entries with a potency or affinity are not part of this list. Some structures have more than one record in an assay (separate samples or runs), and their calls can disagree. Calls of active or inactive are those of the source.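 Rule for the calls, unless noted: active = compounds whose cell count with miR-34 switched on is under 0.7 times the count with it off; inactive = the rest.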

6-phosphogluconate dehydrogenase, decarboxylating (Homo sapiens), sequence (P52209 whole entry, looked up): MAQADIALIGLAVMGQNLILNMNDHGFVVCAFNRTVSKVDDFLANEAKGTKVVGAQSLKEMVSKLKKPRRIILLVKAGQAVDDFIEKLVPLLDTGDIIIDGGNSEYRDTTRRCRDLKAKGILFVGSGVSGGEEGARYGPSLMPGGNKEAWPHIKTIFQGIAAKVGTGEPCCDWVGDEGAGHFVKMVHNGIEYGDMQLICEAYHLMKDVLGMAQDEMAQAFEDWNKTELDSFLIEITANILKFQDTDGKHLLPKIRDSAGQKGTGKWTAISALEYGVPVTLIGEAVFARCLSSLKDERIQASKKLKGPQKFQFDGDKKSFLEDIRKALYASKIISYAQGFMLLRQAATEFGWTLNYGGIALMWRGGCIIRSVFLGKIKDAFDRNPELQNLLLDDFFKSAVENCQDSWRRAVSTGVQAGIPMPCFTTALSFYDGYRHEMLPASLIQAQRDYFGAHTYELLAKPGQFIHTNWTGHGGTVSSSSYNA
NAD(+) hydrolase SARM1 (Homo sapiens), sequence (Q6SZW1 whole entry, looked up): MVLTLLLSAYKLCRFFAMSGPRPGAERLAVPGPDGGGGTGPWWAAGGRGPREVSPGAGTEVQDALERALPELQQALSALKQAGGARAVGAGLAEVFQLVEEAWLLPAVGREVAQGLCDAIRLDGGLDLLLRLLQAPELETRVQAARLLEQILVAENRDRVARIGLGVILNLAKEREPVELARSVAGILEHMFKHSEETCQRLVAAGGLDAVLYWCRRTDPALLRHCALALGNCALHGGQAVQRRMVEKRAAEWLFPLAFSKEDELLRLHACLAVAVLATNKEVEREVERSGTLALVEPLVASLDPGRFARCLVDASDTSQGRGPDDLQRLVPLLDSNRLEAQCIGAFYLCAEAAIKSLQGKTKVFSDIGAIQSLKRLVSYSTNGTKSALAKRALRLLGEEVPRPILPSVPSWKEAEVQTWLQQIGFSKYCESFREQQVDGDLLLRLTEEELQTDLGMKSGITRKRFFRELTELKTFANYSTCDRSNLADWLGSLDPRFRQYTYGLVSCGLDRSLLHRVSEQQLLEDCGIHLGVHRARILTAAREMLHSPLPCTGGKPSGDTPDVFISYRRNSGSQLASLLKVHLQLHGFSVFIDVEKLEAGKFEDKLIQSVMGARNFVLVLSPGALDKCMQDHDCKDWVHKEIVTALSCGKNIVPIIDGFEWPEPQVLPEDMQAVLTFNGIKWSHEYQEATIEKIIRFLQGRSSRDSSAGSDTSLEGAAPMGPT
Mitogen-activated protein kinase 7 (Homo sapiens), sequence (Q13164 whole entry, looked up, the tested form may be a part): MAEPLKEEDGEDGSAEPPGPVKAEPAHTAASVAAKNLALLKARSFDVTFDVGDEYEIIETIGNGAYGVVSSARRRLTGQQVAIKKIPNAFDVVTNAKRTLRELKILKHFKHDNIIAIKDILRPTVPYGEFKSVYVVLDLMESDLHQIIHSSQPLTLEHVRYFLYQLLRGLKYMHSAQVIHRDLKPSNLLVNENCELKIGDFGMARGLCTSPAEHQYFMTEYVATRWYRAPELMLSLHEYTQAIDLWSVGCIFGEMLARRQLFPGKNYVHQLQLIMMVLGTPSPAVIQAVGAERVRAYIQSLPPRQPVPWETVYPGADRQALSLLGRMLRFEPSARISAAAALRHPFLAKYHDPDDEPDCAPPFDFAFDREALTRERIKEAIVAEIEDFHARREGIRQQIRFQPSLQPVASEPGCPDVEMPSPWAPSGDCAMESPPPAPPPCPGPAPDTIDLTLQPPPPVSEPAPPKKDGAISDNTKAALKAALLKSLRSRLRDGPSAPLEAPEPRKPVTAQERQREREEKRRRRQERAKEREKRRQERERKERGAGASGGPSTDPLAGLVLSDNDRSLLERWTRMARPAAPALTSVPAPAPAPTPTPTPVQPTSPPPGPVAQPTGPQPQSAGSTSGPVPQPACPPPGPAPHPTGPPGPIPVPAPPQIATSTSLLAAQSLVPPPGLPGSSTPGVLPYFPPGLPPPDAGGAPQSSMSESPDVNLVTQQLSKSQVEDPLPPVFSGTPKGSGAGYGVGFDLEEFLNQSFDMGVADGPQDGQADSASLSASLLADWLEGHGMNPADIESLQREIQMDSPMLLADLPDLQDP

Broadly, the viability is a read-out of living cells in per cent, often relative to untreated cells. The term inhibition denotes the drop in the measured response relative to a control, in per cent. Consider `C[C@H]1[C@H](C)CC[C@]2(C(=O)O)CC[C@]3(C)C(=CC[C@@H]4[C@@]5(C)CC[C@H](O)C(C)(C)[C@@H]5CC[C@]43C)[C@H]12`, for which the parasite load remaining in assay [1] is 32.3% (inactive). Further, in assay [1], the viability turned out to be 73.8%. Moreover, the inhibition in assay [2] is 14.7% (inactive). The fold change in assay [3] (setting [15]) was 0.941 (inactive); in [3] (setting [16]), 1.58. The cell count in assay [3] (setting [17]) stood at 8760; in [3] (setting [18]) it was 9310. For the same compound, in [4], the luciferase signal was 40 AU (inactive).

Regarding `CC(=O)O[C@H]1C(=O)[C@@]2(C)[C@H]([C@H](OC(=O)c3ccccc3)[C@]3(O)C[C@H](OC(=O)[C@H](O)[C@@H](NC(=O)c4ccccc4)c4ccccc4)C(C)=C1C3(C)C)[C@]1(OC(C)=O)CO[C@@H]1C[C@@H]2O`, in assay [1], the parasite load remaining is 52.9% (inactive) and 35% (inactive). Further, the viability in assay [1] was 43.2% and 79%. In addition, in assay [2], the inhibition was 17.9% (inactive). For the same compound, the fold change is 0.873 (inactive) and 1.02 (inactive) in assay [3] (setting [15]); 1.16 and 1.19 in assay [3] (setting [16]). In addition, the cell count is 1550 and 2180 in [3] (setting [17]); 1780 and 2140 in assay [3] (setting [18]). Also, the z-score is -1.19 (inactive) and -2.08 (inactive) in assay [5] (setting [19]); 0.25 and 0.578 in [5] (setting [20]); -0.295 (inactive) in [7]. The remaining NAD in assay [6] is 10 nM (inactive). Further, the luciferase signal in assay [4] was 36 AU (inactive).

For `NC(=NCc1ccccc1)NC(=O)c1nc(Cl)c(N)nc1N`, the values for the inhibition in [8] and in assay [2] were 7.39% and -0.294% (inactive), respectively. Besides, the score in assay [9] was found to be 1.09. In [10], this compound had a rescue above control of 5.46. The cytochrome c release ratio in [11] turned out to be 0.99. This compound yielded an inhibition of aggregation in assay [12] of 14.3%. In assay [13], the glutamate uptake change worked out at 12.4%. The aggregation suppression score in assay [14] was 1.26. Further, the parasite load remaining in [1] is 116% (inactive) and 20% (inactive). In addition, in [1], the viability was 89.9% and 61%. Moreover, the z-score in assay [5] (setting [19]) was 2.18 (active) and 1.24 (inactive); in assay [5] (setting [20]) it was 1.18 and 1.91; in assay [7], -0.87 (inactive) and -0.455 (inactive). Also, in assay [4], the luciferase signal is 56 AU (inactive).

Regarding `CO[C@H]1C[C@H](O[C@H]2[C@H](C)[C@@H](O[C@@H]3O[C@H](C)C[C@H](N(C)C)[C@H]3O)[C@@H](C)C[C@@]3(CO3)C(=O)[C@H](C)[C@@H](O)[C@@H](C)[C@@H](C)OC(=O)[C@@H]2C)O[C@@H](C)[C@@H]1O`, the parasite load remaining in assay [1] was 43.4% (inactive). Besides, in assay [1], the viability was 44.8%. In assay [2], the inhibition is -12.7% (inactive). In addition, the fold change in assay [3] (setting [15]) was 0.882 (inactive); in assay [3] (setting [16]) it was 0.459. In addition, the cell count turned out to be 8150 in assay [3] (setting [17]) and 9240 in assay [3] (setting [18]). Also, the remaining NAD in assay [6] was 10 nM (inactive). For the same compound, the luciferase signal in assay [4] is 32 AU (inactive).

With `NCC[C@H](O)C(=O)N[C@@H]1C[C@H](N)[C@@H](O[C@H]2O[C@H](CN)[C@@H](O)[C@H](O)[C@H]2O)[C@H](O)[C@H]1O[C@H]1O[C@H](CO)[C@@H](O)[C@H](N)[C@H]1O`, the parasite load remaining in assay [1] is 126% (inactive). Also, in assay [1], the viability is 113%. Moreover, the inhibition in assay [2] was -15.3% (inactive). Further, the fold change in assay [3] (setting [15]) is 0.816 (inactive); in assay [3] (setting [16]) it was 1.79. Moreover, the cell count amounted to 8210 in assay [3] (setting [17]) and 10100 in [3] (setting [18]). In addition, the z-score is -0.451 (inactive) in assay [5] (setting [19]) and -0.0793 in [5] (setting [20]). In [6], the remaining NAD was 10 nM (inactive). Further, the luciferase signal in [4] was 60 AU (inactive).

For the compound `COc1ccc(-c2cc(=O)c3c(O)c(OC)c(OC)cc3o2)cc1O`, the inhibition in assay [2] is 3.27% (inactive). The fold change in assay [3] (setting [15]) is 1.03 (inactive); in [3] (setting [16]), 0.681. Further, the cell count amounted to 5880 in [3] (setting [17]) and 5680 in assay [3] (setting [18]). Besides, the z-score in assay [7] was 0.86 (inactive).

Turning to `CSC(N)=NCCC[C@H](N)C(=O)O`, the inhibition in assay [2] is -13.5% (inactive). The fold change in assay [3] (setting [15]) is 1.1 (inactive) and 0.994 (inactive); in assay [3] (setting [16]), 0.973 and 0.749. For the same compound, the cell count in assay [3] (setting [17]) is 11000 and 6220; in assay [3] (setting [18]), 10000 and 6260. Besides, the z-score in assay [7] is 0.215 (inactive).

The record behind these values is PubChem BioAssay.
